Gal4-VP16 FLuc = counter-screen for ROR gamma inhibitors: Gal4-VP16 reporter; Drosophila S2 Gal4-VP16 UAS-luciferase, luminescence, 20 h; Potency, µM (doses to about 53.6 µM), inactives show at the top dose activity, negative = inhibition, actives largely listed as inhibitors; actives 3.5% (n = 310,000);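 also: Gal4-VP16 expression switched on by copper sulfate through the metallothionein promoter; potency is read from the fitted curve at half-maximal effect; nearly all actives have a fitted effect of over 50% in size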
LDHA inh = blocks human lactate dehydrogenase A | actives 0.15% (n = 480,000) | P00338 | activity change, % (values are at about 110 or 230 µM) | purified LDHA, NADH/diaphorase-resazurin fluorescence; stronger effect = lower value; in the data active = activity change below about -30%; inconclusive = mostly about -25% to -30%;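 also: plate controls were DMSO wells for no effect and wells without enzyme for full effect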
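LDH5 2 nM; NADH 0.06 mM, pyruvate 0.2 mM; 200 mM Tris pH 7.4, EDTA, Tween-20; 5 min RT. Detection: diaphorase 0.133 mg/mL + resazurin 37 µM, fluorescence ex540/em590 at 0 and 20 min; normalized to enzyme-free and DMSO wells.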
DT40 TDP1 no CPT = qHTS for Inhibitors of human tyrosyl-DNA phosphodiesterase 1 (TDP1): qHTS in cells in absence of CPT; actives 15% (n = 420,000); DT40 Tdp1-/- hTDP1 cells, no CPT, ATP luminescence, 48 h; Potency, µM (series often up to 46.2 µM), for inactives: top-dose activity change, negative = growth inhibition, actives largely listed as inhibitors; also: potency is read from the fitted curve at half-maximal effect; nearly all actives have a fitted effect of over 55% in size
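Seeded 400 DT40-hTDP1 cells/well (vehicle DMSO, no 20 nM CPT); pinned compounds; ≥48 hr at 37 °C; CellTiter-Glo luminescence as viability measure.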
TDP1 cell CPT = DT40-hTDP1 cell growth loss with CPT; chicken DT40 Tdp1-/-;hTDP1 cells + 20 nM CPT, ATP luminescence, 48 h; Potency, µM (doses to about 46.2 µM), without a hit: top-dose activity change, negative = growth inhibition, hits mostly inhibitors; actives 12% (n = 420,000); AID 686979; also: potency is read from the fitted curve at half-maximal effect; nearly all actives have a fitted effect of over 55% in size
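Chicken DT40 Tdp1-/- cells complemented with human TDP1, 400 cells/well, exposed to compounds plus 20 nM camptothecin for at least 48 h at 37 C; viability read as ATP content by CellTiter-Glo luminescence.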
RORg inh = blocks mouse ROR gamma transcriptional activity; Drosophila S2 Gal4-RORgamma UAS-luciferase reporter, 20 h; AID 2551; Potency, µM (top dose mostly 53.6 µM), inactives show at the top dose activity change, negative = inhibition, most hits filed as inhibitors; actives 5.4% (n = 310,000); P51450; also: potency is read from the fitted curve at half-maximal effect; nearly all actives have a fitted effect of over 60% in size
Target sequence (P51450 whole entry, looked up, the tested form may be a part): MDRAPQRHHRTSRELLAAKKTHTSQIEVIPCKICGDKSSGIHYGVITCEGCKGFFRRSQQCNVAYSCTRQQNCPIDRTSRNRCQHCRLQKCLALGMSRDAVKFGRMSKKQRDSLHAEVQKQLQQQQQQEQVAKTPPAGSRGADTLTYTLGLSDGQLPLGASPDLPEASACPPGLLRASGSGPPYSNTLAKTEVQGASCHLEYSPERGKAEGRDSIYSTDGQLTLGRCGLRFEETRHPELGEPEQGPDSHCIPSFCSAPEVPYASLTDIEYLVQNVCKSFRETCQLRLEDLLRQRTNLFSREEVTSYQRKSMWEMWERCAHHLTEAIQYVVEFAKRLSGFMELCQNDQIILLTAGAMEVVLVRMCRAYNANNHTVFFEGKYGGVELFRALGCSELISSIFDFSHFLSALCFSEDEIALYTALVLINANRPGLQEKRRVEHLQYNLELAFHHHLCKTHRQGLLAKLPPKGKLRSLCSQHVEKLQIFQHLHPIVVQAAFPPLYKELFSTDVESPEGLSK
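Stable Schneider cell line, Gal4 DNA-binding domain fused to ROR gamma, UAS-luciferase. Cmpd 1 hr RT → CuSO4 700 uM final → 20 hr RT → luciferase reagent 10 min → luminescence.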
IL1B secr inh = inflammasome signaling inhibition, IL-1 beta readout; THP-1 LPS/ATP IL-1B secretion, AlphaLISA, 16 h; stronger effect = lower value; activity change, % at 57.5 µM; actives 4.7% (n = 360,000); AID 743279; in the data active = activity change below about -50%; inconclusive = mostly about -30% to -49%
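THP-1 cells pretreated 1 hr with compounds (up to 57.5 uM final), then stimulated with LPS (250 ng/mL final) plus ATP (1.25 mM final); secreted IL-1B measured by AlphaLISA after 16 hr, decreased signal indicating inhibition.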
An asterisk follows results filed as active; [ ] = dose if it differs, or a comment. Hits are enriched below; roughly 18% of the tested compounds scored in any of these assays. Unless noted, calls follow the shape of the dose curve; as a rule, active = well fitted curve in the direction sought with a large enough effect; inconclusive = small, poorly fitted or top-dose-only effect, or another doubt; inactive = no such curve, though single readings can be large; an effect the other way counts as inactive or inconclusive. Unless noted, % is scaled to controls: 0 for no effect and ±100 for the full control effect.

What do the screens show for `Cc1n[nH]c(=S)n(/N=C/c2ccccn2)c1=O`?
Gal4-VP16 FLuc: -6.6%; LDHA inh: -8.4; DT40 TDP1 no CPT: -27.6%; TDP1 cell CPT: inconclusive; RORg inh: -7.5%; IL1B secr inh: 18.9

How did Cc1c(NC(=O)C(C)OC(=O)c2ncc(Cl)c(Cl)c2Cl)c(=O)n(-c2ccccc2)n1C (configuration not stated) do in these assays?
LDHA inh: -5.4; DT40 TDP1 no CPT: 4.5%; TDP1 cell CPT: -4.2%; IL1B secr inh: -72.4*

Results for CCOc1ccc(N2C(=O)CN(S(=O)(=O)c3ccccc3)CC2(C)C(=O)NCCC(C)C)cc1 (configuration not stated) ?
LDHA inh: -5.2

What do the screens show for `CC1CCN(S(=O)(=O)c2cc(C(=O)N3CCN(c4ncccn4)CC3)ccc2Br)CC1`?
Gal4-VP16 FLuc: 7.08µM*; LDHA inh: -8.5; DT40 TDP1 no CPT: 23.1µM*; TDP1 cell CPT: inconclusive; RORg inh: 32.7%; IL1B secr inh: -18.1

What do the screens show for `Cc1cccc(C(C)C)c1NC(=O)C(C)OC(=O)C1=CN2CCS(=O)(=O)N=C2C=C1` (configuration not stated)?
LDHA inh: -3.3

Results for CCOC(=O)C1CCCN(C(=O)c2[nH]c3ccccc3c2Sc2ccc(Cl)cc2)C1 (configuration not stated) ?
LDHA inh: 8.8; DT40 TDP1 no CPT: inconclusive; TDP1 cell CPT: inconclusive

What do the screens show for `CCNCC(=O)N1c2ccccc2CCc2ccc(NC(=O)OC(C)C)cc21`?
Gal4-VP16 FLuc: -4.1%; LDHA inh: -0.5; DT40 TDP1 no CPT: 16.4µM*; TDP1 cell CPT: inconclusive; RORg inh: -7.2%[1.91 µM]; IL1B secr inh: -66.2*

How did COc1cccc(/C=N/NC(=O)CNC(=O)COc2ccccc2)c1O do in these assays?
Gal4-VP16 FLuc: 1µM*; LDHA inh: 5.5; DT40 TDP1 no CPT: 7.31µM*; TDP1 cell CPT: 6.51µM*; RORg inh: 0.282µM*; IL1B secr inh: 180.4

What do the screens show for `COc1ccc(Nc2nc(N)c(C(=O)c3cc(C)ccc3C)s2)cc1Cl`?
LDHA inh: 6.6

What do the screens show for `Cc1cc2nc(-c3ccccc3)c(Cc3ccsc3)n2c(C)c1Br`?
LDHA inh: -7.6; DT40 TDP1 no CPT: 14.6µM*; TDP1 cell CPT: 14.6µM*; IL1B secr inh: 17.1

Results for CC(C)c1cc(C(=O)NC2CCCc3c2cnn3-c2ccccc2F)no1 (configuration not stated) ?
Gal4-VP16 FLuc: 11.2µM*; LDHA inh: -1.8; DT40 TDP1 no CPT: inconclusive; TDP1 cell CPT: inconclusive; RORg inh: -28.9%; IL1B secr inh: -4.2

What do the screens show for `CCCNC(=O)c1ccccc1NC(=O)Cn1cnc2c1c(=O)n(C)c(=O)n2C`?
LDHA inh: 7.8

Results for CN1CCN(c2ccccc2NS(=O)(=O)c2ccc3c(c2)CCN3C(=O)C2CCC2)CC1 ?
LDHA inh: -2.7; DT40 TDP1 no CPT: inconclusive; TDP1 cell CPT: 14.6µM*; IL1B secr inh: -9.4

Results for C/C(=N/NC(=O)c1ccc(Cl)s1)c1cccnc1 ?
Gal4-VP16 FLuc: inconclusive; LDHA inh: 0.4; DT40 TDP1 no CPT: -0.7%; TDP1 cell CPT: -17.6%; RORg inh: 12.6µM*; IL1B secr inh: -8.7

Results for COc1ccc(OC)c(S(=O)(=O)N2CCN(CC(O)COc3ccccc3)CC2)c1 (configuration not stated) ?
Gal4-VP16 FLuc: 1.9%; LDHA inh: -6.6; DT40 TDP1 no CPT: -28.1%; TDP1 cell CPT: -0.8%; RORg inh: 14.7%; IL1B secr inh: 10.2

Results for CCc1c(C)sc2c1c1nc(-c3cccnc3)nn1c(=O)n2CC(=O)N1CCOCC1 ?
LDHA inh: 3.5

How did N#CC1CC(c2ccccc2)Nc2cc(Cl)ccc2N1 (configuration not stated) do in these assays?
Gal4-VP16 FLuc: -2.0%; LDHA inh: -4.4; DT40 TDP1 no CPT: 10.3µM*; TDP1 cell CPT: 16.4µM*; RORg inh: inconclusive; IL1B secr inh: 0.6

How did COc1cc2nc(N3CCCN(C)CC3)nc(OC3CCN(C)CC3)c2cc1OC do in these assays?
LDHA inh: 3.5; DT40 TDP1 no CPT: 14.1µM*; TDP1 cell CPT: inconclusive

Results for CC(=O)Nc1cc(O)c2nonc2c1O ?
LDHA inh: 24.8; DT40 TDP1 no CPT: 0.708µM*; TDP1 cell CPT: 0.631µM*

How did COc1ccc(C)cc1NC(=O)c1sc2ncnc(N3CCN(c4ccccn4)CC3)c2c1C do in these assays?
Gal4-VP16 FLuc: 3.4%; LDHA inh: -5.4; DT40 TDP1 no CPT: 18.4µM*; TDP1 cell CPT: 16.4µM*; RORg inh: 7.4%; IL1B secr inh: -6.1

How did O=[N+]([O-])c1ccc(N2CCN(Cc3ccccc3)CC2)nc1 do in these assays?
Gal4-VP16 FLuc: 7.4%; LDHA inh: 1.6; DT40 TDP1 no CPT: inconclusive; TDP1 cell CPT: inconclusive; RORg inh: -3.8%; IL1B secr inh: 3.5

Results for CCOc1ccc(CN(C)CC(=O)Nc2cccc(C)c2)cc1OC ?
Gal4-VP16 FLuc: inconclusive; LDHA inh: -5.2; DT40 TDP1 no CPT: 9.2µM*; TDP1 cell CPT: 20.6µM*; RORg inh: -2.8%; IL1B secr inh: 10.4

Results for CCC1CC(/C(C)=N/NC(N)=O)OC1=O (configuration not stated) ?
Gal4-VP16 FLuc: 5.3%; LDHA inh: -4.2; DT40 TDP1 no CPT: -0.3%; TDP1 cell CPT: 4.5%; RORg inh: -21.3%; IL1B secr inh: 7.0

What do the screens show for `FC(F)(F)c1nc2nc(Cl)c(Cl)nc2[nH]1`?
LDHA inh: -5.3; DT40 TDP1 no CPT: 20.6µM*; TDP1 cell CPT: inconclusive; IL1B secr inh: 31.0

Results for CNC(=O)Cn1c(CO)cnc1SCc1ccc(Br)cc1 ?
LDHA inh: 3.9

How did COc1ccc(N2CCN(C(=S)Nc3ccc(F)cc3)CC2)cc1 do in these assays?
Gal4-VP16 FLuc: 14.8%; LDHA inh: -3.9; DT40 TDP1 no CPT: 0.1%; TDP1 cell CPT: 1.2%; RORg inh: -1.6%; IL1B secr inh: -7.3

How did COc1cccc(C(=O)Nc2ccc3nc(N4CCN(c5ncccn5)CC4)cc(C)c3c2)c1OC do in these assays?
Gal4-VP16 FLuc: -5.3%; RORg inh: inconclusive

What do the screens show for `CCOC(=O)c1c(-c2ccc(C)o2)csc1NC(=O)CN1CCCCC1`?
Gal4-VP16 FLuc: 1.7%; LDHA inh: 2.1; DT40 TDP1 no CPT: 20.6µM*; TDP1 cell CPT: inconclusive; RORg inh: -6.1%; IL1B secr inh: inconclusive
